Results from PubChem BioAssay (NCI).
This is part of a sample that, as a whole, favours compounds with a hit. Of some 79,000 tested, about 15% had one in any assay. A number with no mark means an inactive call. Calls of active or inactive are those of the source. No stated cut-off is given here; in the data, active means growth inhibition above about 70%; inactive means the rest.

How the values were obtained:
[1] = NCI Yeast Anticancer Drug Screen. Data for the rad52 strain (AID 147);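 further: 0% = growth of vehicle-treated control cultures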; conditions: S. cerevisiae rad52 mutant growth inhibition, hits give high values
Procedure, shortened: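 Vehicle-treated cultures served as the reference for growth inhibition of compound-exposed yeast bearing a DNA repair mutation.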

[2] = NCI Yeast Anticancer Drug Screen. Data for the wt1 strain (AID 149);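 further: 0% = growth of vehicle-treated wt1 cultures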; conditions: S. cerevisiae wt1 strain (SPY 50644) growth inhibition, hits give high values
Procedure, shortened: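 The wt1 strain was treated with compounds, and growth was compared with vehicle-treated cultures to give inhibition.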

[3] = NCI Yeast Anticancer Drug Screen. Data for the rad50EPP+ strain (AID 151);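 further: 0% = growth of vehicle-treated control cultures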; conditions: S. cerevisiae rad50 mutant strain, hits give high values
Procedure, shortened: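 In this screen, rad50EPP+ yeast were exposed to compounds. Growth inhibition was scored against vehicle-treated controls.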

[4] = NCI Yeast Anticancer Drug Screen. Data for the mgt1 strain (AID 153); conditions: S. cerevisiae mgt1 mutant growth inhibition, hits give high values
Procedure, shortened: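 mgt1 strain exposed; growth vs vehicle control recorded as inhibition.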

[5] = NCI Yeast Anticancer Drug Screen. Data for the rad50 strain (AID 155);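 further: 0% = growth of vehicle-only cultures of the same strain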; conditions: S. cerevisiae rad50 strain growth inhibition, hits give high values
Procedure, shortened: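 Cells are treated with compound, grown, and their growth is then scored against vehicle-only cultures of the same repair-deficient yeast strain.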

[6] = NCI Yeast Anticancer Drug Screen. Data for the mec2-1 strain (AID 157); conditions: S. cerevisiae mec2-1 strain, hits give high values
Procedure, shortened: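 Vehicle-treated cultures served as reference for growth inhibition of compound-exposed mec2-1 yeast.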

[7] = NCI Yeast Anticancer Drug Screen. Data for the rad14 strain (AID 159);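 further: 0% = growth of vehicle-treated control cultures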; conditions: S. cerevisiae rad14 strain growth inhibition, hits give high values
Procedure, shortened: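 Readout: yeast growth inhibition, referenced to vehicle-only cultures. Strain bears a defined alteration in DNA damage repair.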

[8] = NCI Yeast Anticancer Drug Screen. Data for the sgs1 mgt1 strain (AID 161);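 further: 0% = growth of cultures given vehicle only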; conditions: S. cerevisiae sgs1 mgt1 strain, hits give high values
Procedure, shortened: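 Read-out: growth inhibition vs vehicle controls. Cells: mutant yeast strain deficient in DNA damage repair.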

[9] = NCI Yeast Anticancer Drug Screen. Data for the cln2 rad14 strain (AID 165);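 further: 0% = growth equal to vehicle treated cultures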; conditions: S. cerevisiae cln2 rad14 strain, hits give high values
Procedure, shortened: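 Each compound was tested on cln2 rad14 yeast. Inhibition of growth was calculated against vehicle-exposed controls.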

[10] = NCI Yeast Anticancer Drug Screen. Data for the bub3 strain (AID 167); conditions: S. cerevisiae bub3 mutant strain, hits give high values
Procedure, shortened: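 Part of a panel of yeast mutants defective in DNA damage repair or cell cycle regulation. Each strain is grown with compound, and inhibition is calculated relative to solvent-treated cultures.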

[11] = NCI Yeast Anticancer Drug Screen. Data for the wt2 strain (AID 169);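 further: 0% = growth of vehicle-treated yeast cultures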; conditions: S. cerevisiae wt2 strain growth inhibition, hits give high values
Procedure, shortened: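 Inhibition of yeast growth was determined after compound treatment, normalised to controls receiving only vehicle.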

[12] = NCI Yeast Anticancer Drug Screen. Data for the mlh1 strain (AID 171);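 further: 0% = growth of vehicle-treated control cultures of the same strain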; conditions: S. cerevisiae mlh1 strain growth inhibition, hits give high values
Procedure, shortened: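 Vehicle-normalised growth inhibition of a repair- or checkpoint-altered yeast strain following compound treatment.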

[13] = NCI Yeast Anticancer Drug Screen. Data for the sgs1 strain (AID 173);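 further: 0% = growth of vehicle-only control cultures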; conditions: S. cerevisiae sgs1 mutant, hits give high values
Procedure, shortened: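 Screen format: yeast with repair or checkpoint alterations, compound exposure, growth read relative to vehicle.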

[14] = NCI Yeast Anticancer Drug Screen. Data for the mlh1 rad18 strain (AID 175); conditions: S. cerevisiae mlh1 rad18 strain growth inhibition, hits give high values
Procedure, shortened: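 Vehicle-treated cultures served as the reference for growth inhibition in a yeast strain carrying DNA damage repair alterations exposed to each compound.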

[15] = NCI Yeast Anticancer Drug Screen. Data for the rad18 strain (AID 177); conditions: S. cerevisiae rad18 mutant growth inhibition, hits give high values
Procedure, shortened: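 Test articles were incubated with altered yeast defective in DNA damage repair. Results are given as inhibition of growth versus vehicle.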

[16] = at 5.0 µM (retest, dose inferred, filed as 0.5)
[17] = at 50.0 µM (retest, dose inferred, filed as 5.0)

COc1ccc2c(c1)[nH]c1c(/C=C/c3ccccc3)nccc12
growth inhibition ([1]; at 1.2 µM): 9% | growth inhibition ([1]; at 3.7 µM): -8% | growth inhibition ([1]; at 11.0 µM): -2% | growth inhibition ([1]; at 33.0 µM): 50% | growth inhibition ([1]; at 100.0 µM): 97% (active) | growth inhibition ([2]; at 1.2 µM): -34% | growth inhibition ([2]; at 3.7 µM): -32% | growth inhibition ([2]; at 11.0 µM): -18% | growth inhibition ([2]; at 33.0 µM): 41% | growth inhibition ([2]; at 100.0 µM): 97% (active) | growth inhibition ([3]; at 1.2 µM): 0% | growth inhibition ([3]; at 3.7 µM): 7% | growth inhibition ([3]; at 11.0 µM): 13% | growth inhibition ([3]; at 33.0 µM): 46% | growth inhibition ([3]; at 100.0 µM): 78% (active) | growth inhibition ([4]; at 1.2 µM): 9% | growth inhibition ([4]; at 3.7 µM): 3% | growth inhibition ([4]; at 11.0 µM): 18% | growth inhibition ([4]; at 33.0 µM): 94% (active) | growth inhibition ([4]; at 100.0 µM): 98% (active) | growth inhibition ([5]; at 1.2 µM): 31% | growth inhibition ([5]; at 3.7 µM): 29% | growth inhibition [5, 16]: 44% | growth inhibition ([5]; at 11.0 µM): 23% | growth inhibition ([5]; at 33.0 µM): 78% (active) | growth inhibition [5, 17]: 93% (active) | growth inhibition ([5]; at 50.0 µM): 89.5% (active) | growth inhibition ([5]; at 100.0 µM): 96% (active) | growth inhibition ([6]; at 1.2 µM): -9% | growth inhibition ([6]; at 3.7 µM): -6% | growth inhibition [6, 16]: 42% | growth inhibition ([6]; at 11.0 µM): 1% | growth inhibition ([6]; at 33.0 µM): 75% (active) | growth inhibition [6, 17]: 93% (active) | growth inhibition ([6]; at 50.0 µM): 92.1% (active) | growth inhibition ([6]; at 100.0 µM): 98% (active) | growth inhibition ([7]; at 1.2 µM): -29% | growth inhibition ([7]; at 3.7 µM): -25% | growth inhibition ([7]; at 11.0 µM): -22% | growth inhibition ([7]; at 33.0 µM): 71% (active) | growth inhibition ([7]; at 100.0 µM): 97% (active) | growth inhibition [8, 16]: -28% | growth inhibition [8, 17]: 80% (active) | growth inhibition ([8]; at 50.0 µM): 92.5% (active) | growth inhibition [9, 16]: 40% | growth inhibition [9, 17]: 74% (active) | growth inhibition ([9]; at 50.0 µM): 70.7% (active) | growth inhibition ([10]; at 1.2 µM): 12% | growth inhibition ([10]; at 3.7 µM): 19% | growth inhibition [10, 16]: -24% | growth inhibition ([10]; at 11.0 µM): 27% | growth inhibition ([10]; at 33.0 µM): 48% | growth inhibition [10, 17]: 82% (active) | growth inhibition ([10]; at 50.0 µM): 87.8% (active) | growth inhibition ([10]; at 100.0 µM): 98% (active) | growth inhibition ([11]; at 1.2 µM): -36% | growth inhibition ([11]; at 3.7 µM): -29% | growth inhibition ([11]; at 11.0 µM): -30% | growth inhibition ([11]; at 33.0 µM): 68% | growth inhibition ([11]; at 100.0 µM): 97% (active) | growth inhibition ([12]; at 1.2 µM): -42% | growth inhibition ([12]; at 3.7 µM): -36% | growth inhibition ([12]; at 11.0 µM): -35% | growth inhibition ([12]; at 33.0 µM): 68% | growth inhibition ([12]; at 100.0 µM): 96% (active) | growth inhibition ([13]; at 1.2 µM): 2% | growth inhibition ([13]; at 3.7 µM): -7% | growth inhibition ([13]; at 11.0 µM): -3% | growth inhibition ([13]; at 33.0 µM): 78% (active) | growth inhibition ([13]; at 100.0 µM): 97% (active) | growth inhibition [14, 16]: 29% | growth inhibition [14, 17]: 95% (active) | growth inhibition ([14]; at 50.0 µM): 89.5% (active) | growth inhibition ([15]; at 1.2 µM): 11% | growth inhibition ([15]; at 3.7 µM): 0% | growth inhibition ([15]; at 11.0 µM): 6% | growth inhibition ([15]; at 33.0 µM): 67% | growth inhibition ([15]; at 100.0 µM): 97% (active)
